Source: PubChem BioAssay AID651642 (Sanford-Burnham Center for Chemical Genomics, 2012)
A number with no mark means an inactive call. The source made the active and inactive calls.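 How the source made its calls: active means average half-effect concentration of 10 µM or less in every one of the four cell panels; inactive means the rest.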

Each compound was assayed on HL-1 (assay: cardiomyocyte survival under oxidative or metabolic stress – cell-based, panel, H9c2 and HL-1, H2O2, 2-deoxyglucose, ATP luminescence, SAR follow-up (AID 651642;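 on activity: plate controls were H2O2 plus DMSO for no effect and cells kept without H2O2 for full effect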)). Conditions: H9c2/HL-1 cardiomyocyte H2O2 oxidative damage, mean of runs; activity: with H2O2, at 0.154 µM; outcome: with H2O2.
For `COc1ccc2nc(-c3cc(OC)c(OC)c(OC)c3)cc(C(=O)Nc3cccc(C(C)=O)c3)c2c1`, the outcome was “inactive”. Work on `COc1ccc2c(c1OC)C(=O)N1c3ccccc3C(=O)N(Cc3cccc(Cl)c3Cl)C21` (configuration not stated) yielded an activity of 4.4%. In the case of `COc1cc(-c2cc(C(=O)Nc3cccc(C(=O)N(C)C)c3)c3ccccc3n2)cc(OC)c1OC`, the activity is reported as 0.987% (active). `CCOC(=O)c1cccc(NC(=O)c2cc(-c3cc(OC)c(OC)c(OC)c3)nc3cc(Cl)ccc23)c1` showed an activity of 1.44%. With `COc1cc(-c2cc(C(=O)Nc3cccc(C(C)=O)c3)c3cc(F)ccc3n2)cc(OC)c1OC` the activity was -2.5% (active). With `CCOC(=O)c1cccc(NC(=O)c2cc(-c3cc(OC)c(OC)c(OC)c3)nc3c(Cl)cccc23)c1` the activity was 5.38%. For `CCOC(=O)c1cccc(NC(=O)CNC(=O)c2cc(-c3cc(OC)c(OC)c(OC)c3)nc3ccc(C)cc23)c1`, the activity was -1.48% (active). With `CCOC(=O)c1ccc(NC(=O)c2cc(-c3cc(OC)c(OC)c(OC)c3)nc3ccccc23)cc1` the activity was 0.646%. Compound `COc1cc(-c2cc(C(=O)Nc3cccc(C(C)=O)c3)c3cc(Br)ccc3n2)cc(OC)c1OC` has an activity of 1.55%. For `COc1ccc2c(c1OC)C(=O)N1c3ccccc3C(=O)N(Cc3ccc(C)cc3C)C21` (configuration not stated), the activity was -0.945%. Compound `CCOC(=O)c1cccc(NC(=O)c2cc(-c3cc(OC)c(OC)c(OC)c3)nc3ccc(Cl)cc23)c1` has an activity of -1.55%. For `COc1ccc2nc(-c3cc(OC)c(OC)c(OC)c3)cc(C(=O)NCC(=O)Nc3cccc(C(C)=O)c3)c2c1`, the activity was -0.983% (active).
